According to PubChem BioAssay AID463190 (Sanford-Burnham Center for Chemical Genomics, 2010):
Out of some 330,000 compounds screened, about 7,300 (2.2%) were called active. The sample holds actives, similar compounds and a random draw of the others, so the mix is not that of the screen.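 Rule for the calls: active = inhibition of at least 40%; inactive = the rest.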

test: growth inhibition of tim10-1 ts yeast – luminescence, uHTS, primary screen (AID 463190);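 note: mutant grown at 25 °C; 0% = DMSO wells with yeast and 100% = wells holding no yeast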; conditions: S. cerevisiae tim10-1 ts strain growth, BacTiter-Glo, 24 h; at 20 µM; active compounds read high

SMILES	inhibition
CCCN(c1ccc(C)cc1)c1nc(=O)c2cccnc2s1	15.2% (inactive)
Cc1cccc(/C(N)=N/OC(=O)c2ccccc2Cl)c1	59.7% (active)
N#CCOc1ccc(C2=NO[C@@H]3[C@@H]4C[C@@H]([C@H]5C(=O)N(c6ccc7c(c6)OCO7)C(=O)[C@@H]45)[C@H]23)cc1	18.3% (inactive)
Nn1c(SCC(=O)NC2CCCC2)nnc1-c1ccccc1F	-11.7% (inactive)
Cc1cc2nc(-c3ccc(NC(=O)c4cccnc4)cc3)oc2cc1C	12.5% (inactive)
CCOc1cccc(=O)c2c(C)n(CC3CCCO3)c(C)c12 (stereo not drawn)	1.25% (inactive)
CC1CCN(S(=O)(=O)c2ccc3c(ccn3CC(=O)O)c2)CC1	6.77% (inactive)
Oc1ccccc1CN1CCN(C(c2ccccc2)c2ccccc2)CC1	24.4% (inactive)
NC(=O)CCC(NS(=O)(=O)c1ccc(Cl)cc1)C(=O)NCc1ccccc1Cl (stereo not drawn)	-4.94% (inactive)
Cc1[nH]c2ccc(C(=O)N3CCN(C)CC3)cc2c1C	-12.6% (inactive)
Cc1ccc(-c2csc(-c3cc(C)on3)n2)cc1	11.2% (inactive)
COc1ccc(-n2cnc3cc(NCc4ccco4)ccc32)cc1	22% (inactive)
O=C(Nc1ccc(C(=O)NCc2ccccc2Cl)cc1)C1=CSCCO1	-4.56% (inactive)
CCCN=C1N(C)C[C@@H]2[C@@H]3C(=O)N(Cc4ccccc4)C(=O)[C@@H]3[C@](C)(C(=O)OC)N12	0.857% (inactive)
CCOc1ccc2oc(C(=O)N(CC)CC(=O)Nc3ccc(NC(C)=O)cc3)c(C)c2c1	16.8% (inactive)
Cc1cc(C)cc(NC(=S)NCc2ccc(F)cc2)c1	23.8% (inactive)
O=C(CN1CCN(Cc2ccc(F)cc2Cl)C1=O)NCc1cccs1	12.6% (inactive)
COc1ccc(-c2nnc(SCC(=O)c3ccco3)n2-c2ccccc2)cc1	23.4% (inactive)
Cc1[nH]c2ccccc2c1C(=O)CSCC(=O)O	12.6% (inactive)
C[C@H](CO)N1C[C@H](C)[C@@H](CN(C)C(=O)Nc2ccc3c(c2)OCO3)Oc2c(cccc2N(C)C)C1=O	12.3% (inactive)
O=C(NCCc1ccccc1)C1CCC(Cn2c(=O)c3ccccc3n(Cc3cccnc3)c2=O)CC1 (stereo not drawn)	15.4% (inactive)
CCCN(CCC)c1c([N+](=O)[O-])c(=O)oc2ccccc12	11% (inactive)
CC(=O)c1cc(C#N)c(SCC(=O)Nc2nccs2)nc1C	-56.3% (inactive)
Cc1ccc(Cl)cc1NC(=O)C1CCCN(c2cnccn2)C1 (stereo not drawn)	12.5% (inactive)

SMILES	inhibition
CCOC(=O)C1=C(c2ccccc2)NC(=O)NC1c1cc(OC)c(OC)cc1OC (stereo not drawn)	2.13% (inactive)
O=C(NCCCn1ccnc1)/C(=C\c1ccccc1F)NC(=O)c1ccccc1	-16.4% (inactive)
COc1ccc(-n2cc(-c3ccccc3)c3c(=S)nc[nH]c32)cc1	40.1% (active)
CCn1c(CNc2ccc(OC)cc2)nnc1SCC(=O)c1ccc(OC)cc1	25.4% (inactive)
O=C(Nc1ccncc1)c1ccccc1[N+](=O)[O-]	0.557% (inactive)
CCN(c1ccc(NC(=O)COC(=O)CCc2nc3ccccc3n2-c2ccccc2)cc1)C(C)C	13.1% (inactive)
CCCCCCCCn1c2c(c(=N)c3c1CCC3)CCCC2	49.1% (active)
C#C[C@]1(O)CC[C@H]2[C@@H]3CCC4=CC(=O)CC[C@@H]4[C@H]3CC[C@@]21CC	12.4% (inactive)
COc1cc2c(cc1OC)C(C(=O)Nc1cc(C)c(OC)c(C)c1)CC(=O)N2 (stereo not drawn)	-5.96% (inactive)
Cc1cc(C)n(C(=O)c2ccc(S(=O)(=O)N3CCCC3)cc2)n1	17.6% (inactive)
CC(C)CCNC(=O)c1ccc2c(Cl)c3c(nc2c1)CCC3	41% (active)
CCOCCCNC(=O)c1ccc(CS(=O)(=O)c2cccc(C(F)(F)F)c2)o1	6.36% (inactive)
CCOC(=O)c1cnc(SCc2nc(N)nc(Nc3ccc(OC)cc3)n2)nc1N	17.6% (inactive)
c1ccc2c(NCC3CCCO3)nc(-c3ccncc3)nc2c1 (stereo not drawn)	33.4% (inactive)
COC(=O)COc1ccc(C2NC(=O)NC(C)=C2C(=O)NCc2ccccc2)cc1OC (stereo not drawn)	1.06% (inactive)
CCOC(=O)c1cccc(NC(=O)CCOc2ccccc2)c1	12.6% (inactive)
CCOc1ccc(C(C)NC(=O)CN2C(=O)NC3(CCCCC3)C2=O)cc1OCC (stereo not drawn)	0.453% (inactive)
O=C1NC(Nc2nc3ccccc3s2)(C(F)(F)F)C(=O)N1C1CCCCC1 (stereo not drawn)	55.7% (active)
CCCC(O)(CCC)C(=O)NN(C(=O)CCl)c1cccc(C)c1	31.5% (inactive)
COC(=O)c1ccc(/C=C2/C(=O)Oc3ccccc32)cc1	39.9% (inactive)
CC1=CC(C)(C)Nc2ccc(OC(=O)CN3C(=O)C4CCCCC4C3=O)cc21 (stereo not drawn)	42.7% (active)
COc1ccc(/C=C2/SC(=O)N(CCCCCC(=O)Nc3ccccc3C(=O)O)C2=S)cc1	40% (active)
CC(=O)Nc1ccc(/C=C/C(=O)c2ccccc2)cc1	51.4% (active)
Cc1cc(C)cc(NC(=O)NC2CCCCCCC2)c1	14.5% (inactive)

SMILES	inhibition
Cc1nn(-c2ccccc2)c2sc(C(=O)N(Cc3ccco3)C(C)C(=O)NC(C)(C)C)cc12 (stereo not drawn)	14.2% (inactive)
CCC1=[N+]([O-])C(C)(/C(C)=N\O)N(O)C1(C)C (stereo not drawn)	9.85% (inactive)
COc1ccc(N2C(=O)CC(Sc3n[nH]c(-c4ccc(C)cc4)n3)C2=O)cc1 (stereo not drawn)	54.7% (active)
CN1CN(C)c2ccc([N+](=O)[O-])c3cccc1c23	9.35% (inactive)
Cc1cccc(NC(=O)c2ccc([N+](=O)[O-])o2)c1	58% (active)
C[C@H](NC(=O)OC(C)(C)C)c1nnc(SCC(=O)Nc2ccc(Br)cc2)o1	20.6% (inactive)
NS(=O)(=O)c1ccc(CCNC(=O)c2nc(CS(=O)(=O)c3ccc(Cl)cc3)no2)cc1	-1.2% (inactive)
O=C(O)c1ccccc1CSc1nc2ccccc2s1	2.18% (inactive)
O=c1cccc(-c2ccc(Br)cc2)o1	4.04% (inactive)
C=CS(=O)c1sc(Cl)c(N2CCOCC2)c1[N+](=O)[O-] (stereo not drawn)	79.3% (active)
O=C(/C=C/c1ccccc1)N/C(=C/c1ccccc1)C(=O)Nc1ccccc1O	32.3% (inactive)
O=[N+]([O-])c1ccc(N/N=C2/CCCCC2c2ccccn2)c([N+](=O)[O-])c1 (stereo not drawn)	42% (active)
Cc1ccccc1NC(=O)NCC1CCN(Cc2cccc(Cl)c2)CC1	4.31% (inactive)
Cc1nc2ccc(C(=O)N/N=C/c3ccc(O)cc3)cc2[nH]1	0.009% (inactive)
Cc1ccc(Sc2cc(N3CCOCC3)nc(-c3ccccc3)n2)cc1	20.9% (inactive)
COCCOC(=O)C1=C(C)N=c2s/c(=C\c3cccs3)c(=O)n2C1c1cccs1 (stereo not drawn)	15.4% (inactive)
CCS(=O)(=O)c1cc([N+](=O)[O-])c(Sc2ccccc2N)s1	7.45% (inactive)
CC1=C(/C=C/C(C)=C/C=C/C(C)=C/C=C/C=C(C)/C=C/C=C(C)/C=C/C2=C(C)CCCC2(C)C)C(C)(C)CCC1	10.6% (inactive)
COc1ccc(C(C#N)(CC(=O)O)c2cnccn2)cc1OC (stereo not drawn)	-2.88% (inactive)
Cc1ccc(-c2ccc(=O)n(CC(=O)NCCCN3CCCCC3)n2)cc1	-3.38% (inactive)
Cc1cccc(NC(=S)Nc2ccc3cn[nH]c3c2)c1	15.4% (inactive)
O=S(=O)(Nc1ccc2nc(N3CCOCC3)sc2c1)c1ccccc1	3.87% (inactive)
NC(=O)C1CCN(C(=O)/C(=C/c2ccco2)NC(=O)c2ccccc2)CC1	-8.85% (inactive)
CCOc1ccc(C2=CC(c3ccccc3)n3ncnc3N2)cc1 (stereo not drawn)	25.5% (inactive)

SMILES	inhibition
COc1cc(NC(=O)C2CCN(c3cnccn3)CC2)cc(OC)c1	18.5% (inactive)
Cc1cc(/C=C(/C#N)C(=O)Nc2ccc(Cl)cc2)c(C)n1-c1cccnc1	20.6% (inactive)
CCOC(=O)CC(NC(=O)C1c2ccccc2Oc2ccccc21)c1ccc(C)cc1 (stereo not drawn)	5.58% (inactive)
Cc1nc2sc(C(=O)c3ccccc3)c(N)c2c2c1CCCC2	42.2% (active)
O=C(NCCc1ccc(F)cc1)c1ccc(S(=O)(=O)N2CCCCC2)cc1	41.8% (active)
O=C(C1CCC(=O)N(C2CC2)C1)N1CCN(c2ccc(Cl)cc2)CC1 (stereo not drawn)	-6.67% (inactive)
S=C(NCC1COc2ccccc2O1)Nc1ccc(Br)cc1 (stereo not drawn)	7.9% (inactive)
CNC(=S)NNC(=O)c1oc2nc(-c3ccccc3)cc(-c3ccco3)c2c1N	18.1% (inactive)
COC(=O)/C(C#N)=C/c1occc1C	-13.8% (inactive)
O=C(CNC(=O)c1ccccc1)Oc1ccc([N+](=O)[O-])cc1	3.17% (inactive)
CN(C(=O)CC(NC(=O)c1ccccc1)(c1ccccc1)c1ccccc1)c1ccccc1	41.7% (active)
CCC1CCCCN1C(=O)CSc1nc2c(c(=O)n(C)c(=O)n2C)n1C (stereo not drawn)	0.551% (inactive)
N/C(=N\OC(=O)CCc1ccccc1)c1cccnc1	21.7% (inactive)
O=C1c2cccc(OCC(=O)N3N=C(c4cccs4)CC3c3ccc(F)cc3)c2CCN1Cc1ccccc1 (stereo not drawn)	19.6% (inactive)
Cc1cc(C)cc(OCC(=O)NCc2cc(C)nc3ccccc23)c1	20.5% (inactive)
COc1cc(C(=O)Nc2nccs2)cc(OC)c1OC	43.9% (active)
O=C(CCc1ccc(S(=O)(=O)N2CCOCC2)cc1)Nc1ccc2ccccc2c1	41.9% (active)
CC1=C/C(=N\OS(=O)(=O)c2ccccc2)C=CC1=O	76.6% (active)
COc1ccc2ccn(C)c2c1	-6.1% (inactive)
COc1cc(Cl)c(C)cc1NC(=O)[C@@H]1CCCN1C(=O)c1cccs1	31.3% (inactive)
CSCCC1NC(=O)N(CC(=O)Nc2cccc(S(=O)(=O)N3CCCCCC3)c2)C1=O (stereo not drawn)	10.1% (inactive)
